{
  "source": "the antibiotic and cytotoxicity screens of Wong et al. (2023)",
  "note": "The whole screen tested about 39,000 compounds, of which about 1,500 (3.8%) were called active. This excerpt belongs to a sample that is enriched for actives.",
  "data": [
    {"system": "HSkMC (human skeletal muscle cells)", "assay": "cytotoxicity call (relative viability < 0.9)", "conditions": "10 µM", "values": [
      {"smiles": "Cc1noc(C)c1NC(=O)N(C)C[C@@H]1OCCCC[C@@H](C)Oc2ccc(NS(=O)(=O)c3ccc(Cl)cc3)cc2C(=O)N([C@H](C)CO)C[C@H]1C", "cytotoxicity call": "inactive"},
      {"smiles": "COc1ccc(NC(=O)N(C)C[C@@H]2Oc3ccc(NC(=O)Nc4ccc(C(F)(F)F)cc4)cc3CC(=O)N([C@@H](C)CO)C[C@@H]2C)cc1", "cytotoxicity call": "inactive"},
      {"smiles": "CC(C)C#Cc1cnc2c(c1)C(=O)N([C@H](C)CO)C[C@H](C)[C@H](CN(C)S(=O)(=O)c1cn(C)cn1)O2", "cytotoxicity call": "inactive"},
      {"smiles": "C[C@@H]1CN([C@@H](C)CO)C(=O)Cc2cc(NS(=O)(=O)c3ccc(Cl)cc3)ccc2O[C@@H]1CN(C)Cc1ccc(C(F)(F)F)cc1", "cytotoxicity call": "active"},
      {"smiles": "CC(C)(N)c1ccccc1Br", "cytotoxicity call": "inactive"},
      {"smiles": "O=C(NCC(F)(F)F)[C@@H]1c2ccccc2C(=O)N(CC23CC4CC(CC(C4)C2)C3)[C@H]1c1ccc(CO)cc1", "cytotoxicity call": "inactive"},
      {"smiles": "C[C@@H]1CN([C@@H](C)CO)C(=O)c2cc(NC(=O)Cc3cn(C)c4ccccc34)ccc2O[C@@H]1CN(C)C(=O)Nc1ccc(C(F)(F)F)cc1", "cytotoxicity call": "active"},
      {"smiles": "C[C@H](CO)N1C[C@H](C)[C@@H](CN(C)C(=O)Nc2ccc(C(F)(F)F)cc2)Oc2c(NC(=O)NC3CCCCC3)cccc2C1=O", "cytotoxicity call": "inactive"},
      {"smiles": "C[C@@H]1CN([C@H](C)CO)C(=O)Cc2cc(NC(=O)NC3CCCCC3)ccc2O[C@H]1CN(C)Cc1ccc(Cl)c(Cl)c1", "cytotoxicity call": "active"},
      {"smiles": "C[C@@H]1CN([C@@H](C)CO)C(=O)c2cc(NS(=O)(=O)c3ccc(F)cc3)ccc2O[C@@H]1CN(C)Cc1ccc(Cl)c(Cl)c1", "cytotoxicity call": "inactive"},
      {"smiles": "CNC(=O)c1ccc(Nc2ncc(C(F)(F)F)c(NCc3nccnc3N(C)S(C)(=O)=O)n2)cc1", "cytotoxicity call": "active"},
      {"smiles": "COc1ccc(cc1)CN1CC[C@]2(CC1)CN([C@H](CO)c1[nH]c3cc(ccc3c12)OC)C(=O)Nc1ccc(cc1)F", "cytotoxicity call": "inactive"},
      {"smiles": "CN1C(=O)C[C@@H]2[C@@H]1CCN2C(=O)c1ccc[nH]1", "cytotoxicity call": "inactive"},
      {"smiles": "C[C@@H]1CN([C@H](C)CO)C(=O)Cc2cc(NC(=O)CCCCCC(=O)Nc3ccccc3N)ccc2O[C@@H]1CN(C)Cc1ccc(Cl)c(Cl)c1", "cytotoxicity call": "inactive"},
      {"smiles": "C[C@H](CO)N1C[C@H](C)[C@H](CN(C)C(=O)Nc2ccc3c(c2)OCO3)OCCCC[C@H](C)Oc2ccc(NC(=O)NC3CCCCC3)cc2C1=O", "cytotoxicity call": "inactive"},
      {"smiles": "COC(=O)[C@H](Cc1ccc(-n2cc(-c3cccc(/C=C/C(=O)NO)c3)nn2)cc1)N1CC2=C[C@H]([C@@H](O)Cc3ccccc3)n3c(=O)n(C)c(=O)n3[C@@H]2[C@@H](C2CC2)O1", "cytotoxicity call": "inactive"},
      {"smiles": "COc1cccc(S(=O)(=O)N(C)C[C@@H]2Oc3cc(Br)ccc3S(=O)(=O)N([C@@H](C)CO)C[C@@H]2C)c1", "cytotoxicity call": "inactive"},
      {"smiles": "C[C@H]1CCCCO[C@@H](CN(C)C(=O)C2CCCCC2)[C@@H](C)CN([C@@H](C)CO)C(=O)c2cc(NC(=O)c3ccccc3)ccc2O1", "cytotoxicity call": "inactive"},
      {"smiles": "CS(=O)(=O)Nc1ccc2c(c1)[C@@H]1C[C@H](CC(=O)NCc3ccc(-c4ccccc4)cc3)O[C@@H](CO)[C@@H]1O2", "cytotoxicity call": "inactive"},
      {"smiles": "C[C@H](CO)N1C[C@H](C)[C@@H](CN(C)C(=O)Nc2cccc3ccccc23)Oc2c(NC(=O)Nc3ccc(C(F)(F)F)cc3)cccc2C1=O", "cytotoxicity call": "inactive"},
      {"smiles": "COc1ccc(S(=O)(=O)Nc2ccc3c(c2)C(=O)N([C@@H](C)CO)C[C@H](C)[C@@H](CN(C)Cc2ccc(Cl)c(Cl)c2)OCCCC[C@H](C)O3)cc1", "cytotoxicity call": "inactive"},
      {"smiles": "COCC(=O)N(C)C[C@@H]1Oc2cc(C#CC(C)(C)O)ccc2S(=O)(=O)N([C@H](C)CO)C[C@H]1C", "cytotoxicity call": "inactive"},
      {"smiles": "C[C@H]1CN([C@@H](C)CO)C(=O)Cc2cc(NS(=O)(=O)c3ccc(F)cc3)ccc2O[C@@H]1CN(C)Cc1ccc(-c2ccccc2)cc1", "cytotoxicity call": "active"},
      {"smiles": "C[C@H](CO)N1C[C@H](C)[C@H](CN(C)Cc2ccc3c(c2)OCO3)Oc2ccc(NC(=O)Nc3ccc(C(F)(F)F)cc3)cc2CC1=O", "cytotoxicity call": "inactive"},
      {"smiles": "C[C@@H]1CN([C@@H](C)CO)C(=O)Cc2cc(NS(=O)(=O)c3cn(C)cn3)ccc2O[C@H]1CN(C)S(=O)(=O)c1ccc(F)cc1", "cytotoxicity call": "inactive"},
      {"smiles": "CCC(=O)N1C[C@]2(CN(C2)S(=O)(=O)C)c2c(n(c3cc(ccc23)OC)C)[C@@H]1CO", "cytotoxicity call": "inactive"},
      {"smiles": "C[C@@H]1CN([C@H](C)CO)C(=O)c2cc(-c3ccc(C(=O)N(C)C)cc3)cnc2O[C@H]1CN(C)C(=O)c1ccncc1", "cytotoxicity call": "inactive"},
      {"smiles": "C[C@@H]1CN([C@H](C)CO)C(=O)c2cc(NC(=O)Nc3ccc(C(F)(F)F)cc3)ccc2O[C@@H](C)CCCCO[C@H]1CN(C)Cc1ccc(Cl)c(Cl)c1", "cytotoxicity call": "inactive"},
      {"smiles": "C[C@@H]1CN([C@@H](C)CO)C(=O)c2cccc(NC(=O)c3ccncc3)c2O[C@H]1CN(C)Cc1ccc(C(=O)O)cc1", "cytotoxicity call": "inactive"},
      {"smiles": "COc1ccc(CN(C)C[C@H]2OCCCC[C@@H](C)Oc3ccc(NC(=O)Nc4cccc5ccccc45)cc3C(=O)N([C@H](C)CO)C[C@@H]2C)cc1", "cytotoxicity call": "active"},
      {"smiles": "COc1ccc(S(=O)(=O)Nc2ccc3c(c2)CC(=O)N([C@@H](C)CO)C[C@@H](C)[C@@H](CN(C)C(=O)Nc2c(C)noc2C)O3)cc1", "cytotoxicity call": "inactive"},
      {"smiles": "C[C@@H]1CCCCO[C@@H](CN(C)C(=O)Nc2cccc3ccccc23)[C@H](C)CN([C@H](C)CO)C(=O)c2cc(NC(=O)Nc3ccc(C(F)(F)F)cc3)ccc2O1", "cytotoxicity call": "inactive"},
      {"smiles": "C[C@@H]1CN([C@@H](C)CO)C(=O)c2cccc(NC(=O)Nc3ccc4c(c3)OCO4)c2O[C@@H]1CN(C)Cc1ccc(Cl)c(Cl)c1", "cytotoxicity call": "inactive"},
      {"smiles": "C[C@H]1CN([C@@H](C)CO)C(=O)Cc2cc(NC(=O)Nc3ccc(C(F)(F)F)cc3)ccc2O[C@H]1CN(C)C(=O)NC1CCCCC1", "cytotoxicity call": "inactive"},
      {"smiles": "COc1ccc(S(=O)(=O)N2C[C@H](O)COC[C@@H]3O[C@@H](CC(=O)N[C@H]4CCN(Cc5ccccc5)C4)CC[C@H]32)cc1", "cytotoxicity call": "inactive"},
      {"smiles": "COc1ccc2[nH]cc(CCNC(C)=O)c2c1", "cytotoxicity call": "inactive"},
      {"smiles": "C[C@H]1CN([C@@H](C)CO)S(=O)(=O)c2ccc(C#Cc3cccc(F)c3)cc2O[C@@H]1CN(C)S(=O)(=O)c1cn(C)cn1", "cytotoxicity call": "inactive"},
      {"smiles": "CC(=O)N[C@@H](Cc1ccccc1)C(=O)NN", "cytotoxicity call": "inactive"},
      {"smiles": "C[C@@H]1CCCCO[C@H](CN(C)Cc2ccc(C(F)(F)F)cc2)[C@H](C)CN([C@H](C)CO)C(=O)c2cc(NC(=O)Nc3ccccc3)ccc2O1", "cytotoxicity call": "active"},
      {"smiles": "COc1ccc(S(=O)(=O)N(C)C[C@@H]2Oc3ccc(NC(=O)c4ccncc4)cc3CC(=O)N([C@H](C)CO)C[C@H]2C)cc1", "cytotoxicity call": "inactive"},
      {"smiles": "COCCNC(=O)C[C@@H]1CC[C@H]2[C@@H](COc3ccc(NC(=O)Nc4cccc(F)c4)cc3C(=O)N2C)O1", "cytotoxicity call": "inactive"},
      {"smiles": "C[C@@H]1CN([C@H](C)CO)C(=O)Cc2cc(NC(=O)Nc3ccc(C(F)(F)F)cc3)ccc2O[C@@H]1CN(C)Cc1ccc(C(F)(F)F)cc1", "cytotoxicity call": "active"},
      {"smiles": "COc1ccc2c3c([nH]c2c1)[C@H](CO)N(CC1CCCC1)C[C@]13CCN(CC1)C(=O)Nc1cccc(c1)F", "cytotoxicity call": "inactive"},
      {"smiles": "C[C@@H]1CN([C@H](C)CO)C(=O)CCCn2cc(nn2)CO[C@H]1CN(C)C(=O)Nc1ccc(C(F)(F)F)cc1", "cytotoxicity call": "inactive"},
      {"smiles": "C[C@@H]1CCCCO[C@H](CN(C)Cc2ccc(C(=O)O)cc2)[C@@H](C)CN([C@H](C)CO)C(=O)c2cc(NS(=O)(=O)c3ccc(Cl)cc3)ccc2O1", "cytotoxicity call": "inactive"},
      {"smiles": "CN(C)C(=O)c1ccc(-c2cccc(-c3nc(C(=O)NCc4ccccc4)cc4c3[C@@H](CCO)N([S@@](=O)C(C)(C)C)C4)c2)cc1", "cytotoxicity call": "active"},
      {"smiles": "COc1c(O)cc2oc3cc(O)c(CC=C(C)C)c(O)c3c(=O)c2c1CC=C(C)C", "note": "[alpha-MANGOSTIN ]", "cytotoxicity call": "active"},
      {"smiles": "COc1ccc2c3c([nH]c2c1)[C@H](CO)N(C[C@]13CCN(CC1)Cc1cc(on1)-c1ccccc1)C(=O)Nc1ccc(cc1)F", "cytotoxicity call": "active"},
      {"smiles": "Cc1c(-c2ccc(C(N)=O)c3[nH]c4cc(C(C)(C)O)ccc4c23)cccc1-n1cnc2ccccc2c1=O", "cytotoxicity call": "active"},
      {"smiles": "CC(C)NC(=O)N(C)C[C@H]1Oc2c(NS(=O)(=O)c3ccc(Cl)cc3)cccc2C(=O)N([C@@H](C)CO)C[C@H]1C", "cytotoxicity call": "inactive"},
      {"smiles": "C[C@H](CO)N1C[C@H](C)[C@@H](CN(C)C(=O)c2ccccc2)OCCCC[C@H](C)Oc2ccc(NC(=O)NC3CCCCC3)cc2C1=O", "cytotoxicity call": "inactive"},
      {"smiles": "C[C@@H]1CN([C@H](C)CO)C(=O)Cc2cc(NC(=O)Cc3ccccc3)ccc2O[C@H]1CN(C)Cc1ccc(C(F)(F)F)cc1", "cytotoxicity call": "inactive"},
      {"smiles": "CCN1C(=O)[C@H]2[C@H]3[C@H](O)[C@H](O)C/C(=N\\OC[C@@H](O)COCc4ccco4)[C@@H]3CC[C@H]2C1=O", "cytotoxicity call": "inactive"},
      {"smiles": "CCCCCCCc1c(C)c(O)cc2c1[nH]c1ccccc12", "cytotoxicity call": "inactive"},
      {"smiles": "C[C@@H]1CN([C@H](C)CO)C(=O)c2cccc(NC(=O)Nc3ccc(C(F)(F)F)cc3)c2O[C@H]1CN(C)C(=O)Nc1cccc2ccccc12", "cytotoxicity call": "inactive"},
      {"smiles": "CC1CCC2(OC1)OC1CC3C4CCC5CC(O)CCC5(C)C4CCC3(C)C1C2C", "note": "(stereo not drawn)", "cytotoxicity call": "inactive"},
      {"smiles": "O=C(C[C@H]1C[C@H]2c3cc(NS(=O)(=O)c4ccccc4)ccc3O[C@H]2[C@H](CO)O1)NCC(F)(F)F", "cytotoxicity call": "inactive"},
      {"smiles": "Cc1noc(C)c1S(=O)(=O)Nc1ccc2c(c1)CC(=O)N([C@H](C)CO)C[C@H](C)[C@H](CN(C)Cc1ccc3c(c1)OCO3)O2", "cytotoxicity call": "inactive"},
      {"smiles": "COC1CC(OC2C(C)OC(OC3C(C)=CCC4CC(CC5(C=CC(C)C(C6CCCCC6)O5)O4)OC(=O)C4C=C(C)C(O)C5OCC(=CC=CC3C)C45O)CC2OC)OC(C)C1O", "note": "(stereo not drawn)", "cytotoxicity call": "inactive"},
      {"smiles": "Oc1c(Cl)cc(Cl)cc1Sc1cc(Cl)cc(Cl)c1O", "cytotoxicity call": "active"},
      {"smiles": "O=C(O)c1ccc(O)c(O)c1", "cytotoxicity call": "inactive"},
      {"smiles": "COc1ccc(NC(=O)N(C)C[C@@H]2Oc3ccc(NC(=O)CCCCCC(=O)Nc4ccccc4N)cc3C(=O)N([C@@H](C)CO)C[C@@H]2C)cc1", "cytotoxicity call": "inactive"},
      {"smiles": "C[C@@H]1CN([C@@H](C)CO)C(=O)Cc2cc(NC(=O)NC3CCCCC3)ccc2O[C@H]1CN(C)Cc1ccc(C(=O)Nc2ccccc2N)cc1", "cytotoxicity call": "inactive"}
    ]}
  ]
}
